The text below walks through data of PubChem BioAssay (Tox21).

Values without a mark were called inactive. Results filed as inconclusive are left out. Activity calls are given as the source filed them. Unless noted, calls follow the shape of the full dose curve.

A short description of assay [1]: Nuclear factor erythroid 2-related factor 2/antioxidant responsive element (Nrf2/ARE) small molecule agonists: qHTS cell viability counter screen in human keratinocytes (AID 1919968; active = well fitted curve in the direction sought with a large enough effect in the repeat runs; an effect the other way counts as inactive or inconclusive; also: nearly all actives have a fitted effect of over 55% in size). In a few lines: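 Measured as CellTiter-Fluor fluorescence, this readout tracks cytotoxicity in the same wells as the ARE-luciferase screen. HaCaT reporter cells (1,500/well) received compounds after a 5 h pre-incubation and were exposed for 23 h.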

Assay [2] in a line: Nuclear factor erythroid 2-related factor 2/antioxidant responsive element (Nrf2/ARE) small molecule agonists: luciferase reporter gene qHTS assay in human keratinocytes (AID 1919969). Also: nearly all actives have a fitted effect of over 35% in size. Also: potency is read from the fitted curve at half-maximal effect. A general note: Reporter assays use an easily measured gene product as a stand-in for the process of interest.
The target in assay [3] is Gonadotropin-releasing hormone receptor (Homo sapiens) (UniProt P30968). Briefly: Human gonadotropin-releasing hormone receptor (GnRHR) small molecule agonists, calcium flux assay in GnRHR-HEK293 cells (AID 1920063). Also: nearly all actives have a fitted effect of over 35% in size. In a few lines: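 Fluorescence kinetics (480 nm excitation, 540 nm emission; 3 min, 1 s steps) report calcium mobilisation in human GnRHR-HEK293 cells in agonist mode. Dye incubation: 1 h, 37 C.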
Chain of Gonadotropin-releasing hormone receptor (Homo sapiens) (P30968 whole entry, looked up): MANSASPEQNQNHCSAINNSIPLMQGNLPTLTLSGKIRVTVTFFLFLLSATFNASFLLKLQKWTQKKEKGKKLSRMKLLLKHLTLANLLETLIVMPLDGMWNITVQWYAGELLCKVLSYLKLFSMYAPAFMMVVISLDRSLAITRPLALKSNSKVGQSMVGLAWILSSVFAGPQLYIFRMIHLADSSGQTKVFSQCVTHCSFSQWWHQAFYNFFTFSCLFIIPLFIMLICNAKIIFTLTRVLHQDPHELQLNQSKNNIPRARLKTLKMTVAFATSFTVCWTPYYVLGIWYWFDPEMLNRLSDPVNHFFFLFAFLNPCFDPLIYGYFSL
In general terms: A change in cytosolic calcium serves as a functional read-out for many receptors and channels.

Assay [4] concerns the target KiSS-1 receptor (Homo sapiens) (UniProt Q969F8). Briefly: Human kisspeptin (KISS1R) small molecule agonists, calcium flux assay in KISS1R-HEK293 cells (AID 1920064; active = well fitted curve in the direction sought with a large enough effect in the repeat runs; an effect the other way counts as inactive or inconclusive). In a few lines:
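Measures KISS1R agonism through calcium-sensitive dye fluorescence in stably transfected HEK293 cells, read for 3 min after pin-tool compound delivery; 15-point titrations in triplicate.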

Assay [5] in a line: G protein-coupled receptor (GPCR) small molecule agonists, calcium flux assay: HEK293 wild type cell line counter screen (AID 1920065). In a few lines: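 Readout: fluorescence at 480 nm excitation/540 nm emission, sampled at 1 s intervals for 3 min. Cells had been cultured 18 h, then dye-loaded 1 h at 37 C before compound or ATP addition.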
A short description of assay [6]: p53 small molecule agonists, cell-based qHTS assay with human liver microsomes (AID 1963577).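 Also: p53 response element beta-lactamase reporter cells with liver microsomes plus NADPH.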 In a few lines: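 Reporter activation was measured by LiveBLAzer fluorescence intensity in p53RE-bla cells, which had been exposed to compounds for 16 h at 37 C alongside 0.5 mg/mL human liver microsomes and 0.5 mg/mL NADPH (final concentrations).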
For orientation: Quantitative high-throughput screening tests each substance at several concentrations.

Assay [7] is described as follows: p53 small molecule agonists, cell-based qHTS assay with rat liver microsomes (AID 1963578). A digest of the protocol: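 Compound in DMSO added to p53RE-bla cells 5 h post-plating; rat microsomes/NADPH 0.5 mg/mL final; 16 h, 37 C; LiveBLAzer 2 h RT.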
Assay [8] in a line: p53 small molecule agonists, cell-based qHTS assay with human liver microsomes: qHTS cell viability counter screen (AID 1963579). Also: nearly all actives have a fitted effect of over 45% in size. In a few lines:
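HLM-supplemented (0.5 mg/mL final) and NADPH-supplemented (0.5 mg/mL final) p53RE-bla cultures, 4,000 cells per well, were dosed with compounds in DMSO for 16 h at 37 C; luminescent ATP detection (CellTiter-Glo, 30 min, room temperature) quantified surviving cells.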

The nature of assay [9]: p53 small molecule agonists, cell-based qHTS assay with rat liver microsomes: qHTS cell viability counter screen (AID 1963580). Also: nearly all actives have a fitted effect of over 45% in size. In a few lines:
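Intracellular ATP, by CellTiter-Glo luminescence, defines viability. HCT-116 p53RE-bla cells, 4,000 per well, were compound-treated in the presence of rat liver microsomes and NADPH for 16 h at 37 C.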

The nature of assay [10]: p53 small molecule agonists, cell-based qHTS assay: qHTS cell viability counter screen (AID 1963581). Also: nearly all actives have a fitted effect of over 45% in size. A digest of the protocol: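 In the same plates used for the p53 bla reporter, HCT-116 cells given compounds for 16 h at 37 C received CellTiter-Glo; luminescence was recorded 30 min later at room temperature.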
Assay [11] can be described thus: p53 small molecule agonists, cell-based qHTS assay (AID 1963582; active = well fitted activation curve with a large enough effect in the signal ratio in the repeat runs, not every such curve was filed as active; the % refers to the signal ratio). A digest of the protocol:
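Compounds are pin-transferred in DMSO onto p53RE-bla cells and incubated 16 h at 37 C. The B/G FRET beta-lactamase substrate is then applied for 2 h at RT and fluorescence recorded.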

The target in assay [12] is 5-hydroxytryptamine receptor 2A (Homo sapiens) (UniProt P28223). Kind of assay: 5-hydroxytryptamine receptor 2A (HTR2A) small molecule antagonists, cell-based qHTS assay (AID 1963586). Also: nearly all actives have a fitted effect of over 45% in size. A digest of the protocol:
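Antagonist-mode intracellular calcium assay: DOI (4 nM) added after 5 min compound pre-incubation at room temperature to dye-loaded HTR2A-CHO cells. Fluorescence followed for 3 min, sampled every second.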

Assay [13] shares this target. Kind of assay: 5-hydroxytryptamine receptor 2A (HTR2A) small molecule agonists, cell-based qHTS assay (AID 1963587). Also: nearly all actives have a fitted effect of over 30% in size. A digest of the protocol: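 Kinetic calcium-flux fluorescence (2 min, 1 sec intervals) after compound addition in agonist mode. HTR2A-CHO cells were cultured 18 h, then dye-loaded 1 h at 37 C.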
Assay [14] addresses Muscarinic acetylcholine receptor M1 (Homo sapiens) (UniProt P11229). Briefly: Cholinergic receptor muscarinic 1 (CHRM1) small molecule antagonists, cell-based qHTS assay (AID 1963588). Also: nearly all actives have a fitted effect of over 40% in size. Also: potency is read from the fitted curve at half-maximal effect. In a few lines: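 CHRM1-CHO calcium-flux assay, antagonist mode. Cells were seeded 18 h, dye-loaded 1 h at 37 C and given compound for 5 min at RT, then acetylcholine was added at 50nM. FDSS fluorescence was read 3 min; 15 concentrations, three runs.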

Assay [15] shares this target. Kind of assay: Cholinergic receptor muscarinic 1 (CHRM1) small molecule agonists, cell-based qHTS assay (AID 1963589). Also: nearly all actives have a fitted effect of over 35% in size. In a few lines:
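Each compound was tested at 15 concentrations across three independent runs on dye-loaded CHO cells stably expressing human CHRM1, reading intracellular calcium fluorescence kinetically at 1 sec intervals.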

The target in assay [16] is Beta-2 adrenergic receptor (Homo sapiens) (UniProt P07550). Briefly: Adrenergic beta2 receptor (ADRB2) small molecule antagonists, cell-based qHTS assay (AID 1963592). Also: series mostly up to about 92 µM; nearly all actives have a fitted effect of over 50% in size. A digest of the protocol: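 Cells (CHO, stable ADRB2 overexpression) incubated 18-20hr at 37C; compounds added from DMSO; agonist mix (1nM isoproterenol, 100uM IBMX, 25uM Ro-20-1724) added; 0.5hr RT; d2-cAMP and anti-cAMP-cryptate added; 1hr RT; 665/615 nm read.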
Chain of Beta-2 adrenergic receptor (Homo sapiens) (P07550 whole entry, looked up): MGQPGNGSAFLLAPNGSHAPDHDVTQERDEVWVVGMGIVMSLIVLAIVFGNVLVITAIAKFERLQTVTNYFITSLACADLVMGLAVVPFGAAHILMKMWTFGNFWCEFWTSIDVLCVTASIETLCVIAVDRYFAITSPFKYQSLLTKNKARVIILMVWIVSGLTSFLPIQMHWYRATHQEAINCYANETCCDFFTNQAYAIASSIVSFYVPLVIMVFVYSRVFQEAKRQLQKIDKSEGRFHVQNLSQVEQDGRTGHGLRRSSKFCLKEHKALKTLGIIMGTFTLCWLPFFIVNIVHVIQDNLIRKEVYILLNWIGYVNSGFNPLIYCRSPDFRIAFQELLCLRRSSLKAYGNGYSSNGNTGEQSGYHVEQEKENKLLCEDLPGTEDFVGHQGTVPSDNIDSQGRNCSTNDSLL

Assay [17] deals with D(2) dopamine receptor (Homo sapiens) (UniProt P14416). Kind of assay: Dopamine D2 receptor (DRD2) small molecule agonists, cell-based qHTS assay (AID 1963594). Also: nearly all actives have a fitted effect of over 35% in size. In a few lines: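 cAMP accumulation in DRD2-HEK293 cells measured by HTRF after 1 h detection; compounds added 10 min before NKH477 (200nM […]) forskolin-analogue stimulation, 30 min at room temperature, with Ro20-1724 present at 0.1 mM final.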
Chain of D(2) dopamine receptor (Homo sapiens) (P14416 whole entry, looked up): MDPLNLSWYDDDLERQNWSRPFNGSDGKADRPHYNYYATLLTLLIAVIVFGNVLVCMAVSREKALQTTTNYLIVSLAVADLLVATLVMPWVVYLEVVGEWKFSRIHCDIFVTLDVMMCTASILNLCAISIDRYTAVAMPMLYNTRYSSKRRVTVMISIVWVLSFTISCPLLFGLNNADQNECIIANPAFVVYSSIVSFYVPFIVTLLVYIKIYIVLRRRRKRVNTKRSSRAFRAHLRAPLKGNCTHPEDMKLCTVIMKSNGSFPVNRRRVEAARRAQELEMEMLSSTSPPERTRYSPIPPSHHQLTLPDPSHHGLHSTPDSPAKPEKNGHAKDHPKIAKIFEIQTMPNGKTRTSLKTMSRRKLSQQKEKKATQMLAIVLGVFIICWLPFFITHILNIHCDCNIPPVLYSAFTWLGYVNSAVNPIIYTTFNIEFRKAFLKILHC

Assay [18] has the same target. Briefly: Dopamine D2 receptor (DRD2) small molecule antagonists, cell-based qHTS assay (AID 1963595; active = well fitted inhibition curve with a large enough effect in the signal ratio in the repeat runs, with a control signal flat; the % refers to the signal ratio). In a few lines: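 HTRF cAMP read-out at 665 and 620 nm emission (340 nm excitation). Antagonist mode: compounds were tested against 12 nM quinpirole in DRD2-HEK293 cells, with 200 nM NKH477 raising cAMP and 0.1 mM Ro20-1724 blocking its breakdown.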
The nature of assay [19]: cAMP Responsive Elements (CRE) small molecule antagonists, cell-based qHTS assay (AID 1963591; active = well fitted inhibition curve with a large enough effect in the signal ratio in the repeat runs, not every such curve was filed as active; the % refers to the signal ratio). A digest of the protocol:
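Inhibition of NKH477-driven (0.25 uM final) CRE-beta-lactamase signal in HEK293T cells, 3 h compound exposure at 37 °C, detected by FRET substrate fluorescence.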

Chain of KiSS-1 receptor (Homo sapiens) (Q969F8 whole entry, looked up): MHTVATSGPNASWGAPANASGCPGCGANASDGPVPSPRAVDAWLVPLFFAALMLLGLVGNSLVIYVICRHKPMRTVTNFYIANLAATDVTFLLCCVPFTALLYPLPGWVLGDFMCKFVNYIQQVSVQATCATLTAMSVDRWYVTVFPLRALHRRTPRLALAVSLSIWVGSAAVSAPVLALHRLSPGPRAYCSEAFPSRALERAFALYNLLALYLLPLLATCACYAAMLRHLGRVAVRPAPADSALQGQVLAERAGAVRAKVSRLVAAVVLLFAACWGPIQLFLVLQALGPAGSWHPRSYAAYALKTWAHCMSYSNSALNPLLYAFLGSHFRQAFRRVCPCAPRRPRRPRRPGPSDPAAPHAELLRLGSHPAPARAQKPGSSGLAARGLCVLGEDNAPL
Chain of Muscarinic acetylcholine receptor M1 (Homo sapiens) (P11229 whole entry, looked up): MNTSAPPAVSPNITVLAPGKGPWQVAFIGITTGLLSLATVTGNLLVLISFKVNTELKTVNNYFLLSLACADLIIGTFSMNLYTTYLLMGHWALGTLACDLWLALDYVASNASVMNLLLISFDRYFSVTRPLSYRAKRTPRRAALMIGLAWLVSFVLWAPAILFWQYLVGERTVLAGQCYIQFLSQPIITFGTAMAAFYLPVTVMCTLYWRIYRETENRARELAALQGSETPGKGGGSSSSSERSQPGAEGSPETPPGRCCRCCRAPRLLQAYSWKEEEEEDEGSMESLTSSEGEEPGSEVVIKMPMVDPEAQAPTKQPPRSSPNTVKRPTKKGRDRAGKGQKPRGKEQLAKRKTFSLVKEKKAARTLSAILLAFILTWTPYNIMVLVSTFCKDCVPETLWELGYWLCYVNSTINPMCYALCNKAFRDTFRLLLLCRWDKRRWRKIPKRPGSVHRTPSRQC
Chain of 5-hydroxytryptamine receptor 2A (Homo sapiens) (P28223 whole entry, looked up): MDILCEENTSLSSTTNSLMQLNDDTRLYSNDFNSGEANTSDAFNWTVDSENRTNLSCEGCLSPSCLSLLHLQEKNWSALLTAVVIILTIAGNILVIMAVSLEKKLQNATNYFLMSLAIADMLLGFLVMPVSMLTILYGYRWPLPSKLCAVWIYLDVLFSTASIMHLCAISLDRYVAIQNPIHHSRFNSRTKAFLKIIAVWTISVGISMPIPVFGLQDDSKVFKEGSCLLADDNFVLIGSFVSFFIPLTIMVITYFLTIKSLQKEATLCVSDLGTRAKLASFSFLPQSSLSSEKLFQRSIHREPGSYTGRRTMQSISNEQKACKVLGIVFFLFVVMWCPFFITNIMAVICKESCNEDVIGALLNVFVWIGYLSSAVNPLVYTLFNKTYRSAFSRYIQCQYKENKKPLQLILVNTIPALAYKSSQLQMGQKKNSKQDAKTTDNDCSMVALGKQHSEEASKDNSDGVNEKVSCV

Turning to `CCOC(=O)[C@H](CCc1ccccc1)N[C@@H](C)C(=O)N1Cc2cc(OC)c(OC)cc2C[C@H]1C(=O)O`, the Potency entry in [1], in assay [2], in [3], in assay [6], in assay [7] and in [8] was “inactive” each time. Besides, the Potency entry in assay [9], in assay [10], in assay [11], in [12], in assay [13] and in assay [14] was “inactive” throughout. The Potency result in assay [15], in assay [16], in assay [17] and in assay [18] was “inactive” throughout. Moreover, the result in assay [4] and in assay [5] was inactive.
With `CCCC(=O)OC(=O)CCC`, the Potency result in assay [1], in assay [2], in [3], in assay [6], in [7] and in [8] was “inactive” each time. For the same compound, the Potency result in [9], in [10], in assay [11], in [12], in assay [13] and in assay [14] was “inactive” throughout. Further, the Potency entry in assay [15], in assay [19], in assay [16], in [17] and in assay [18] was “inactive” in each case. The result in assay [4] and in assay [5] was inactive.
Regarding `O=C(O)C(=O)Cc1c[nH]c2ccccc12`, the Potency entry in assay [1], in assay [3], in assay [6], in assay [7], in assay [8] and in [9] was “inactive” in each case. The Potency result in assay [10], in assay [11], in assay [12], in assay [13], in assay [14] and in assay [15] was “inactive” each time. For the same compound, the Potency entry in assay [16] and in assay [18] was “inactive” each time. Also, in [2], the Potency is 54.5 µM (active). For the same compound, the outcome in [4] and in assay [5] was inactive.
Consider `C=C[C@@H](C)CCC=C(C)C`, for which the Potency entry in assay [1], in [2], in assay [3], in [6], in assay [7] and in assay [8] was “inactive” in each case. Also, the Potency result in assay [9], in [10], in assay [11], in assay [12], in assay [13] and in assay [14] was “inactive” in each case. Besides, the Potency result in assay [15], in assay [19], in [16], in [17] and in assay [18] was “inactive” in each case. Also, the outcome in assay [4] and in [5] was inactive.
With `C[C@]12CCC(=O)C=C1CC[C@@H]1[C@@H]2CC[C@@]2(C)[C@H]1CC[C@]2(O)C(=O)CO`, the Potency entry in [1], in assay [2], in [3], in [6], in assay [7] and in assay [8] was “inactive” each time. Moreover, the Potency entry in [9], in assay [10], in assay [11], in assay [12], in assay [13] and in assay [14] was “inactive” in each case. Besides, the Potency result in [15], in [16] and in [17] was “inactive” in each case. In addition, the outcome in [4] and in [5] was inactive.
`CCCC(=O)OCOC(=O)C1=C(C)NC(C)=C(C(=O)OC)C1c1cccc(Cl)c1Cl` (stereo not drawn): the Potency result in assay [1], in assay [2], in assay [3], in assay [6], in assay [7] and in [8] was “inactive” throughout. Further, the Potency entry in assay [9], in assay [10], in assay [11], in assay [12], in assay [13] and in assay [14] was “inactive” in each case. For the same compound, the Potency result in assay [15], in assay [19], in [16], in assay [17] and in assay [18] was “inactive” each time. For the same compound, the outcome in assay [4] and in [5] was inactive.
Turning to `CO/N=C(\C(=O)N[C@@H]1C(=O)N2C(C(=O)O)=C(CSc3nc(=O)c(O)nn3C)CS[C@H]12)c1csc(N)n1`, the Potency result in assay [1], in [2], in assay [3], in [6], in assay [7] and in assay [8] was “inactive” each time. Also, the Potency entry in assay [9], in [10], in assay [11], in assay [12], in assay [13] and in [15] was “inactive” throughout. In addition, the Potency entry in assay [19], in assay [16], in assay [17] and in assay [18] was “inactive” in each case. In addition, the result in [4] and in [5] was inactive. For the same compound, the Potency in [14] was 0.516 µM (active).
